TRAIL sens C8 – caspase-8 TRAIL sensitization. NB7+C8 cells + TRAIL, ATPlite viability luminescence. inhibition (viability loss, TRAIL sensitization), % at 10 µM. 1% of 360,000 active. AID 624354;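 active means compounds causing at least 50% loss of cell viability in the single-dose screen, relative to plate controls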
HIF-2a block – inhibitors of HIF-2a. 0.72% of 360,000 active. 786-0 RCC cells HIF-2a reporter, luciferase luminescence, overnight. inhibition, % at 18.8 µM;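 active means inhibition of the luminescence signal of 40% or more relative to plate controls, in a single-dose primary screen at 18.75 µM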
TWEAK-Fn14 inh – blocks TWEAK-Fn14 interaction in a reporter cell assay; TWEAK-stimulated Fn14 reporter cells, luciferase luminescence, 8 h; inhibition, % at 10 µM; 2% of 360,000 active; AID 1159606; in the data active means inhibition above about 50%
aSyn 5UTR inh – 5' untranslated region of α-synuclein, MLPCN primary screen. inhibition, % (tested at 7.5 µM). 0.82% of 300,000 active. alpha-synuclein 5'UTR reporter, inhibitor activity; in the data active means inhibition above about 60%;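 further: H4 neuroglioblastoma cells stably carrying SNCA 5'UTR luciferase fusion; 0% = DMSO wells and 100% = positive control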
TROY NFkB inh – inhibitors of TROY-dependent NF-kB signaling; Q293 LMP1-TROYcd NF-kB luciferase reporter, 4 h; inhibition, % at 10 µM; 0.98% of 360,000 active; AID 1347056;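 active means compounds whose plate-normalised and pattern-corrected inhibition of the luciferase reporter signal at the single screening dose is 50% or more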
HSP90 inh – inhibitors of HSP90 luciferase refolding in rabbit reticulocyte lysate. luciferase refolding luminescence, 3 h. inhibition, % at 5.6 µM. 0.91% of 290,000 active. AID 1789;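 active means inhibition above the screen-wide mean plus 3 SD, computed separately per campaign, cut at about 16% in these data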;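 further: 0% = DMSO wells and 100% = 60 µM geldanamycin wells; inhibitors lower the luminescence because luciferase stays unfolded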
Mdm2-MdmX confirm – confirmation of inhibitors of human Mdm2/MdmX interaction, set 2; shares compounds with HIF-2a block; SaOS-2 split-luciferase Mdm2/MdmX complementation, luminescence; inhibition, % at 8 µM; 99% of 740 active; AID 504601;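 active means mean inhibition of the luminescence signal across two replicates at or above 26 percent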
Target sequence (O15151 whole entry, looked up): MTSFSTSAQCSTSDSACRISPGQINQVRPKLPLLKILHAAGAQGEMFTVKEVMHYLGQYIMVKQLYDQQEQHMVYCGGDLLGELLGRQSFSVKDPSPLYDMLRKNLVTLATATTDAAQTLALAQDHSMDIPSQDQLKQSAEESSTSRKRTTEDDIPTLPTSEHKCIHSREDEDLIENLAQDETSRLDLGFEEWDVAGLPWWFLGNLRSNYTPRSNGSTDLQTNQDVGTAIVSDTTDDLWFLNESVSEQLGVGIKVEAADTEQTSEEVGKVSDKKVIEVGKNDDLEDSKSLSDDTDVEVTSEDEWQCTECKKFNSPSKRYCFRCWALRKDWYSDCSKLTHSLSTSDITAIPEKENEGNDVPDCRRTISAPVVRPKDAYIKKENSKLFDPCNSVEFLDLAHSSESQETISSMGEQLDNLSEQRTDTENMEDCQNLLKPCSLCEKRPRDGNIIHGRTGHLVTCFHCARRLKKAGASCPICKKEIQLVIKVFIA
Target sequence (Q00987 whole entry, looked up): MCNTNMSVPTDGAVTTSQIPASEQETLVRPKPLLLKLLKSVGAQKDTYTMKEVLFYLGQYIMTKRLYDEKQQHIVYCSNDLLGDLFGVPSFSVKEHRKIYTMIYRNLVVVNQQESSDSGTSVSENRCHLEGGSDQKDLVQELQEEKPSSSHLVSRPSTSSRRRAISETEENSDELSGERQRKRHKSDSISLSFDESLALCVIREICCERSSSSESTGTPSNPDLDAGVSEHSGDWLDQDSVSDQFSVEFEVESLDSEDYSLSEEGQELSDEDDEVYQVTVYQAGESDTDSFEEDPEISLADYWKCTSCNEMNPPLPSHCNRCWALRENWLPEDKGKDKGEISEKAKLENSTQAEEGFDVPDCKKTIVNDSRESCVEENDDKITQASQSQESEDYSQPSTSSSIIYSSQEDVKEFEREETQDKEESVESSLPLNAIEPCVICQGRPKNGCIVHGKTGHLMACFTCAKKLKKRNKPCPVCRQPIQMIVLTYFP
HIF-2a inh conf – confirmation of HIF-2a inhibitors. shares compounds with HIF-2a block. inhibition, % at 18.8 µM. AID 651580. 786-0 RCC cells, HIF-2a luciferase reporter luminescence, overnight. 56% of 1,800 active;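 active means mean inhibition across four replicates of at least 40 percent at the single tested concentration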
HIF-1a cs – inhibits HIF-1a reporter, a counter-screen for HIF-2a inhibitors; shares compounds with HIF-2a block; MiaPaCa-2 HIF-1a luciferase reporter, desferoxamine, overnight; inhibition, % at 18.8 µM; 72% of 1,800 active;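 active means mean inhibition of the reporter signal across four replicates at the single tested dose of 50% or more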
* = called active by the depositor; nt = not tested or not shown. Sampled rows, rich in hits. Any-hit rate of the full collection: about 3.9%.

SMILES | TRAIL sens C8 | HIF-2a block | TWEAK-Fn14 inh | aSyn 5UTR inh | TROY NFkB inh | HSP90 inh | HIF-2a inh conf | HIF-1a cs | others
COc1ccc(NS(=O)(=O)c2cc(NC(=O)c3ccc(=O)[nH]n3)ccc2N2CCOCC2)cc1 | 3 | 12 | -5 | nt | 11 | nt | nt | nt
CC1=C(C(=O)N(C(C)C)C(C)C)CC(CC(=O)NCCN2CCOCC2)C(=O)N1Cc1ccc(F)cc1 (stereo not drawn) | 8 | 3 | -5 | nt | -21 | nt | nt | nt
COc1cc(OC)cc(-c2cc3nc(C)c(CCC(=O)O)c(C)n3n2)c1 | 4 | 82* | 90* | nt | 58* | 25* | 90* | 86*
O=C(Nc1ccc(Cl)c(Cl)c1)c1ccccc1 | 11 | -296 | 19 | nt | -48 | nt | nt | nt
CCOC(=O)Cc1csc(NC(=S)NC(=O)c2ccc([N+](=O)[O-])cc2)n1 | 25 | 63* | -8 | -5 | -12 | 1 | 71* | -14
COc1ccc(C2c3ccc(O)cc3Oc3ncn(Cc4ccccc4)c(=N)c32)cc1OC (stereo not drawn) | 18 | 58* | 36 | -1 | 38 | 10 | 9 | 51*
CC1Cc2ccccc2N1S(=O)(=O)c1cccc(C(=O)N2CCN(c3ncccn3)CC2)c1 (stereo not drawn) | 43 | -13 | -3 | 46 | 22 | 4 | nt | nt | Mdm2-MdmX confirm=100*
CC1CCCC(=NNc2ccc3ccccc3n2)C1 (stereo not drawn) | -12 | -91 | 33 | nt | 11 | nt | nt | nt
CCOC(=O)C1CCCCN1C(=O)CCc1c(C)nc2cc(-c3ccccc3)nn2c1C (stereo not drawn) | 18 | 75* | 69* | 76* | 9 | 3 | 85* | 74*
COc1ccc(NC(=O)c2cc(CC(C)C)nc3ccccc23)cc1 | -5 | 12 | -22 | 52 | 7 | -2 | nt | nt | Mdm2-MdmX confirm=98*
O=C(/C=C/c1ccccc1)CC(O)(c1ccccc1)C(F)(F)F (stereo not drawn) | 9 | 73* | 88* | 6 | 64* | 7 | 44* | 104*
CCOC(=O)C(C(=O)OCC)C(C(=O)OCC)N1CCOCC1 (stereo not drawn) | 20 | 90* | -11 | 5 | -22 | -7 | 98* | 107*
CC12CCC(C(=O)Nc3ccc4c(c3)OCCO4)(OC1=O)C2(C)C (stereo not drawn) | 4 | 42* | 83* | -23 | 70* | 2 | 32 | 50*
Cc1cc(C(=O)COC(=O)CN(C)S(=O)(=O)c2ccc(Cl)cc2)c(C)n1CC1CCCO1 (stereo not drawn) | 16 | 7 | -14 | 13 | 1 | -1 | nt | nt
CCOC(=O)c1cc([N+](=O)[O-])cc([N+](=O)[O-])c1Sc1ncnc2nc[nH]c12 | 67* | 83* | 0 | nt | -13 | nt | 61* | 107*
CCC(=O)[C@@H](C)[C@@H](OC(C)=O)[C@H](C)C[C@@H](C)[C@H]1OC(=O)C[C@@]2(O)CC=C(C)C(O2)C(C)=CCCC[C@H](O[C@H]2C[C@@H](OC(N)=O)[C@H](OC(C)=O)[C@@H](C)O2)C=C[C@H](C)C[C@H]1C | -4 | 3 | -51 | nt | 7 | nt | nt | nt
N#CC(C#N)=C1C=CC=CN1/C(=C\c1ccco1)C(=O)c1ccc(-c2ccccc2)cc1 | 4 | 83* | 89* | nt | 32 | 1 | 97* | 106*
c1ccc(-n2nnnc2Sc2ncnc3sc4c(c23)CCCC4)cc1 | 5 | 41* | 100* | -6 | 73* | 1 | 15 | 62*
CS(=O)(=O)c1ccc(C(=O)OCC(=O)N2CCOCC2)cc1[N+](=O)[O-] | -5 | 6 | 40 | nt | 3 | nt | nt | nt
CCn1c(/C=N/Nc2ccc(C(=O)O)cc2)nc2ccccc21 | 11 | -46 | -11 | -26 | -41 | 1 | nt | nt
COc1ccc(-c2cc(=O)oc3c(C)c(O)ccc23)cc1 | 17 | 17 | 72* | 22 | 61* | 4 | nt | nt | Mdm2-MdmX confirm=92*
CC1(C)CC(=O)C=C(c2ccc(-c3cccc(C(N)=O)c3)cc2)C1=O | -1 | -40 | -7 | nt | -28 | nt | nt | nt
C=C(CN(C)C)C(=O)c1ccc(OC2OC(COC(C)=O)C(OC(C)=O)C(OC(C)=O)C2OC(C)=O)cc1 (stereo not drawn) | 47 | 89* | 15 | nt | 16 | nt | 96* | 105*
Cc1ccc(C(=O)Nc2nnc(-c3ccncc3)o2)cc1 | 0 | -75 | -5 | -82 | -28 | 6 | nt | nt
CSCCNC(=O)C1(C)CCN1C(=O)C/C=C/c1ccccc1 (stereo not drawn) | -14 | 0 | -26 | nt | 14 | nt | nt | nt
SMILES | TRAIL sens C8 | HIF-2a block | TWEAK-Fn14 inh | aSyn 5UTR inh | TROY NFkB inh | HSP90 inh | HIF-2a inh conf | HIF-1a cs | others
Cc1ccc(-c2nc3c4ccccc4ccn3c2Cc2ccccc2)cc1 | -2 | -89 | 8 | nt | -9 | nt | nt | nt
Cc1nnc(NC(=O)c2ccc3c(c2)OCO3)s1 | 9 | -184 | 1 | -150 | -39 | 0 | nt | nt
Cc1cc(C)cc(C(=O)NCC(=O)OCC(=O)N2CCCC2)c1 | -5 | 3 | -27 | nt | 4 | nt | nt | nt
Cc1cc(C(=O)COC(=O)c2ccccc2O)c(C)n1CC1CCCO1 (stereo not drawn) | 87* | 90* | 106* | nt | 90* | nt | 95* | 98*
O=C(/C=C/c1cccnc1)/C=C/c1cccnc1 | 51* | 95* | 101* | nt | 72* | 5 | 66* | 107*
CN1CCC(NCCC(c2ccc(F)cc2)c2ccc(Cl)cc2)CC1 (stereo not drawn) | 28 | 2 | -51 | 22 | -54 | 4 | nt | nt | Mdm2-MdmX confirm=103*
O=C(O)c1ccc(Cl)c(S(=O)(=O)N2CCCC2)c1 | -8 | 41* | -20 | 2 | -8 | -2 | 1 | 1
Cc1ccc(CS(=O)(=O)c2ncc(Cl)c(C(=O)Nc3nnc(C(C)C)s3)n2)cc1 | 83* | 76* | 100* | -56 | 60* | 3 | 88* | 106*
Cn1c(/C=C/c2ccc(Cl)cc2)c([N+](=O)[O-])c(=O)n(C)c1=O | 2 | 63* | 56* | -147 | 4 | 7 | 44* | 18
O=C(COC(=O)CNC(=O)c1ccco1)Nc1ncc(Cl)cc1Cl | -8 | 12 | -9 | nt | 2 | nt | nt | nt
COc1ccccc1Cn1c(-c2ccco2)nc2nc3ccccc3nc21 | 27 | -141 | 1 | -26 | -20 | -1 | nt | nt
Cn1nnnc1Sc1ncnc2scc(-c3ccc(C#N)cc3)c12 | 10 | 90* | 83* | nt | 46 | nt | 94* | 107* | Mdm2-MdmX confirm=103*
O=C(c1cnn2c(C(F)(F)F)cc(-c3ccccc3)nc12)N1CCCc2ccccc21 | -1 | -28 | -26 | 26 | -7 | 1 | nt | nt
CC(=O)N[C@@H](Cc1c[nH]c2ccccc12)C(=O)OCC(=O)Nc1cc(C)on1 | -7 | 6 | -5 | nt | 10 | nt | nt | nt
O=C(NCCN1CCOCC1)c1cc(Cl)ccc1Cl | 5 | 12 | 2 | 6 | 6 | 8 | nt | nt
Cc1ccc(S(=O)(=O)N2CCCCC2)cc1C(=O)N1CCCCCC1 | -9 | 25 | 13 | nt | 8 | nt | nt | nt

Bioassay records as filed in PubChem BioAssay.
